Results as given in the supplement of paper PMC10849652.
The full data set covers some 7,900 targets. This sample favours those with a hit. About 0.6% of all pairs of compound and target were hits. Unmarked numbers belong to inactive results.

Experiments:
Assay in all cases: log2 fold change, soluble protein after heating vs DMSO (PISA); higher = thermal stabilisation; K562 cells, 10 uM, 30 min; active = over 0.2 and 3.5 SD of the protein, either way, in both replicates (recomputed)
bafetinib = compound: Cc1ccc(NC(=O)c2ccc(CN3CC[C@H](N(C)C)C3)c(C(F)(F)F)c2)cc1Nc1nccc(-c2cncnc2)n1 [bafetinib]
In short: (§1)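 K562 cells at 2×10^6 cells/mL were treated for 30 min with 10 μM compound, and aliquots were heated for 3 min over 48°C-58°C before pooling. Extraction used PBS with 0.5% NP-40 at 4°C, and soluble protein was the supernatant after 21,000xg for 90 min, measured by TMTpro 16plex LC-MS/MS with channel sums equalised. Thermal stability values, relative to control samples and from duplicates, are log2 fold changes.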

[1] = compound: Cc1cccc(CC(=O)N2CCc3c2ccc(-c2cn(C)c4ncnc(N)c24)c3F)n1
In short: as §1

nilotinib = compound: Cc1cn(-c2cc(NC(=O)c3ccc(C)c(Nc4nccc(-c5cccnc5)n4)c3)cc(C(F)(F)F)c2)cn1 [nilotinib]
In short: as §1

[2] = compound: Cc1nc(Nc2n[nH]c3c2CN(C(=O)N[C@H](CN(C)C)c2ccccc2)C3(C)C)c2sccc2n1
In short: as §1

dasatinib = compound: Cc1nc(Nc2ncc(C(=O)Nc3c(C)cccc3Cl)s2)cc(N2CCN(CCO)CC2)n1 [dasatinib]
In short: as §1

[3] = compound: Cc1ncc(-c2ccnc(Nc3ccc(S(C)(=O)=O)cc3)n2)n1C(C)C
In short: as §1

[4] = compound: Cn1cc(-c2ccc3c(c2)CCN3C(=O)Cc2cccc(C(F)(F)F)c2)c2c(N)ncnc21
In short: as §1

[5] = compound: Cn1cc(-c2ccc3nnc(C(F)(F)c4ccc5ncccc5c4)n3n2)cn1
In short: as §1

tipifarnib = compound: Cn1cncc1[C@@](N)(c1ccc(Cl)cc1)c1ccc2c(c1)c(-c1cccc(Cl)c1)cc(=O)n2C [tipifarnib]
In short: as §1

mubritinib = compound: FC(F)(F)c1ccc(/C=C/c2nc(COc3ccc(CCCCn4ccnn4)cc3)co2)cc1 [mubritinib]
In short: as §1

[6] = compound: NC(=O)Nc1cc(-c2cccc(F)c2)sc1C(=O)N[C@H]1CCCNC1
In short: as §1

[7] = compound: NC(=O)c1cnc(N[C@@H]2CCCC[C@@H]2N)nc1Nc1cccc(-n2nccn2)c1
In short: as §1

[8] = compound: NC1(c2ccc(-c3nc4ccn5c(=O)[nH]nc5c4cc3-c3ccccc3)cc2)CCC1
In short: as §1

[9] = compound: NCC(=O)Nc1ccc(-n2nc(C(F)(F)F)cc2-c2ccc3c(ccc4ccccc43)c2)cc1
In short: as §1

entinostat = compound: Nc1ccccc1NC(=O)c1ccc(CNC(=O)OCc2cccnc2)cc1 [entinostat]
In short: as §1

vorinostat = compound: O=C(CCCCCCC(=O)Nc1ccccc1)NO [vorinostat]
In short: as §1

citarinostat = compound: O=C(CCCCCCNC(=O)c1cnc(N(c2ccccc2)c2ccccc2Cl)nc1)NO [citarinostat]
In short: as §1

silmitasertib = compound: O=C(O)c1ccc2c(c1)nc(Nc1cccc(Cl)c1)c1ccncc12 [silmitasertib]
In short: as §1

[10] = compound: O=C1NC(=O)C(c2cnc3ccccn23)=C1c1cn2c3c(cc(F)cc13)CN(C(=O)N1CCCCC1)CC2
In short: as §1

[11] = compound: c1cc(OCCN2CCCCC2)cc(-c2n[nH]c3ccc(-c4nnc[nH]4)cc23)c1
In short: as §1

UniProt P49841, sequence (P49841 whole entry, looked up): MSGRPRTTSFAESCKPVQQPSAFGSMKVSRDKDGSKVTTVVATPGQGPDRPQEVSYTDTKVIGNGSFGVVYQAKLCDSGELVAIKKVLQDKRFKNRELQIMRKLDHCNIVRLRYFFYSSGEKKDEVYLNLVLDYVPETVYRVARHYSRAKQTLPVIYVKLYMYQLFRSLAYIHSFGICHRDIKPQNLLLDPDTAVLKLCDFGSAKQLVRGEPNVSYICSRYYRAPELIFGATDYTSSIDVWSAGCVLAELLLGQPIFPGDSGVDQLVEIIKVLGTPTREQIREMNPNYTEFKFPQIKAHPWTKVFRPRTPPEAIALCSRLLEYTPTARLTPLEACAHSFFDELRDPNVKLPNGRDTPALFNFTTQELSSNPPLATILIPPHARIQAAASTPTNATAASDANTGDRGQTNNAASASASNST
UniProt Q6Y7W6, sequence (Q6Y7W6 whole entry, looked up): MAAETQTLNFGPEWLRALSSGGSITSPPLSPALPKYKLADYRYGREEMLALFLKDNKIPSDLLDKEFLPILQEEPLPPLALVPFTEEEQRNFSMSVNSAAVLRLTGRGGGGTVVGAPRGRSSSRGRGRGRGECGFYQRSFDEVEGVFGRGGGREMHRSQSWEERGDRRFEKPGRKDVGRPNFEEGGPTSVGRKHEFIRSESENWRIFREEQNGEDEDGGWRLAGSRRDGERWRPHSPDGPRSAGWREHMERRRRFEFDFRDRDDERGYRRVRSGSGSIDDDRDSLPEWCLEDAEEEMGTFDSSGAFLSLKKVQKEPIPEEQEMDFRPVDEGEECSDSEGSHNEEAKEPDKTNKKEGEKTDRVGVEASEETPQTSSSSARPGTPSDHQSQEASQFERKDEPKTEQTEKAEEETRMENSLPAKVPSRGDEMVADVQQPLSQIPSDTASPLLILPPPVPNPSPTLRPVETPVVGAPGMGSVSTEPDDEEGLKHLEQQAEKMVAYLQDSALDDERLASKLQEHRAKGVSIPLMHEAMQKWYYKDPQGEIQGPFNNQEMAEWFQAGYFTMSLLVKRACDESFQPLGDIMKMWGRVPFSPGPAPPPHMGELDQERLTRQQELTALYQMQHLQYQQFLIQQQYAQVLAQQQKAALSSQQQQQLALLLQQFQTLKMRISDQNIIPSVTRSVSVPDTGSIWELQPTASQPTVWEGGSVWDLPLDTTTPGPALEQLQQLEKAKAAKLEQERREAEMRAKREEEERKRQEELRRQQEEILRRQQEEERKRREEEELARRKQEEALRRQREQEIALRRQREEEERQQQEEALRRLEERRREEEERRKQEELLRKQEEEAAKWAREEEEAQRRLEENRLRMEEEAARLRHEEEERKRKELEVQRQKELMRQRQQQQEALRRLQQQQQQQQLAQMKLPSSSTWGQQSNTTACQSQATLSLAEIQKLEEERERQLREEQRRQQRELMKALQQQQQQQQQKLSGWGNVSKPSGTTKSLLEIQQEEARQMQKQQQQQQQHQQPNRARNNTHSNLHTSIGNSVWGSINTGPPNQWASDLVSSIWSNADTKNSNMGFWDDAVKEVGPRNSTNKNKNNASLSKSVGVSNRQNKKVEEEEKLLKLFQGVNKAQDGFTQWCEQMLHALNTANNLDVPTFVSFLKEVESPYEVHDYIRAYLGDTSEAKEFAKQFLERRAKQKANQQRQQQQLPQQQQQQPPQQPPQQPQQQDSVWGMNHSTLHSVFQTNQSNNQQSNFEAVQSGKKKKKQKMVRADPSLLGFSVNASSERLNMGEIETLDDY
UniProt P55084, sequence (P55084 whole entry, looked up): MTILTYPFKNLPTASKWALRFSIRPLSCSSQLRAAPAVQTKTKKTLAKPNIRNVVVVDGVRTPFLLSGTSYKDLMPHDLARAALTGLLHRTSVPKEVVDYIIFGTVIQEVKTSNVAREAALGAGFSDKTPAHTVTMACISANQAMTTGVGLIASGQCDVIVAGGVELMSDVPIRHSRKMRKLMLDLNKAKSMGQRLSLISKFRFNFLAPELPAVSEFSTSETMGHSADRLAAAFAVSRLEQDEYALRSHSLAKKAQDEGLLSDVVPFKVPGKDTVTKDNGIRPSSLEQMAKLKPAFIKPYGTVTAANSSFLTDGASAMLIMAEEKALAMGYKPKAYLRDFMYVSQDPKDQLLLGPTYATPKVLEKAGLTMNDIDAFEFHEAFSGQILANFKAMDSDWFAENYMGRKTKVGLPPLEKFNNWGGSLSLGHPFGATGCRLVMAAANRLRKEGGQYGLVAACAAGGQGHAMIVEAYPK
UniProt Q9UKN8, sequence (Q9UKN8 whole entry, looked up): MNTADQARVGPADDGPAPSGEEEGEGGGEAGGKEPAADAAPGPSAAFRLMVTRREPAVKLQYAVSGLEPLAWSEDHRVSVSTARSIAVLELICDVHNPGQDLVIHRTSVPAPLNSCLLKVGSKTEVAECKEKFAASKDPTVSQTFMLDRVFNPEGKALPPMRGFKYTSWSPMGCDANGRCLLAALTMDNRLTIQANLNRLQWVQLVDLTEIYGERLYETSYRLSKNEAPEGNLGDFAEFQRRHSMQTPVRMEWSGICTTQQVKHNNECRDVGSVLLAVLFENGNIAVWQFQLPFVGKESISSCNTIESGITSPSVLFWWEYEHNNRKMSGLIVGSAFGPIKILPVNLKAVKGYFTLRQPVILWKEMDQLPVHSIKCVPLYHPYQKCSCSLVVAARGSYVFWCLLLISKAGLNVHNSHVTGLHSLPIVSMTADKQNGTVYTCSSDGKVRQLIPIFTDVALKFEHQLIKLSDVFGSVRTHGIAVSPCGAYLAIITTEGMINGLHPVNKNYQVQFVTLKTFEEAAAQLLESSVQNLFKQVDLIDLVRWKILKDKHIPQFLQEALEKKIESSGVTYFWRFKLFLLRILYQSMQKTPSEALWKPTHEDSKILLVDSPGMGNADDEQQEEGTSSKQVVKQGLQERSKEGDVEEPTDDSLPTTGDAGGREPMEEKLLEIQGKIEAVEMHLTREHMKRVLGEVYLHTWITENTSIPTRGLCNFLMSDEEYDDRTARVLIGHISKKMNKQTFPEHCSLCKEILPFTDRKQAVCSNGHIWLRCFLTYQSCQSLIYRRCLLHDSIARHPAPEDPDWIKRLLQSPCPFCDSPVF
UniProt O76003, sequence (O76003 whole entry, looked up): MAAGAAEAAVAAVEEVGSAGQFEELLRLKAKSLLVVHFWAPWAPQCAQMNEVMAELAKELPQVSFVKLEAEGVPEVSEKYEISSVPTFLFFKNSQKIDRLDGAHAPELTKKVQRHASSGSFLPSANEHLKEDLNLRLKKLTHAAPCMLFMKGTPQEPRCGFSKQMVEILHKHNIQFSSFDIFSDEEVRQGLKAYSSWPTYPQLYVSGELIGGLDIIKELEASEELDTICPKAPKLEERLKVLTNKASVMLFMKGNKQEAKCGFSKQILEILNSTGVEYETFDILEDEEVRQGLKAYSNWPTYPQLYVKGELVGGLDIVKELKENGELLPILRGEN
UniProt Q16774, sequence (Q16774 whole entry, looked up): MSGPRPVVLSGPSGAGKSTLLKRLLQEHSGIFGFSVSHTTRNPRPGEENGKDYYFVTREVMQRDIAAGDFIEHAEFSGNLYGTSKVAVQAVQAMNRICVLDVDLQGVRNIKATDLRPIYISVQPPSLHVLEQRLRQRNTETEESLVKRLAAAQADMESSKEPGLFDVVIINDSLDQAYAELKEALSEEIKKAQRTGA
UniProt Q9NP66, sequence (Q9NP66 whole entry, looked up): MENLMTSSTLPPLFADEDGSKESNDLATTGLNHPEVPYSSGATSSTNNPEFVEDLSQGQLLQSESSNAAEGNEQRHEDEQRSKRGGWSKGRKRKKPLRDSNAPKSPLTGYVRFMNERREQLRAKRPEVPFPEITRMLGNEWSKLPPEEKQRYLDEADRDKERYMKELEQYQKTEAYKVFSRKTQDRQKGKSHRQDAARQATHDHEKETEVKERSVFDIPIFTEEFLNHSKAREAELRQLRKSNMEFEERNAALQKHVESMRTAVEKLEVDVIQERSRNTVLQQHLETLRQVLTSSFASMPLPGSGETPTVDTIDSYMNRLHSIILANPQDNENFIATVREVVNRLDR
UniProt P50213, sequence (P50213 whole entry, looked up): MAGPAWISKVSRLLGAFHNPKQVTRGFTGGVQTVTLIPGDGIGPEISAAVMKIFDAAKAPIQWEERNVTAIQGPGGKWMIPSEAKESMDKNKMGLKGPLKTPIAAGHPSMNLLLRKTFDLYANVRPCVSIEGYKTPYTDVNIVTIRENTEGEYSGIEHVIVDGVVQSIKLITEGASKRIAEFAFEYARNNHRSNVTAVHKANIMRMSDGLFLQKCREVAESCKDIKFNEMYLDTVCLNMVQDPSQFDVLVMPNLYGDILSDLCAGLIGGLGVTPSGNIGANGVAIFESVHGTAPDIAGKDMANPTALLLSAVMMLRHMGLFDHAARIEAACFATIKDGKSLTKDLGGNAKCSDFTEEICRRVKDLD
UniProt Q10471, sequence (Q10471 whole entry, looked up): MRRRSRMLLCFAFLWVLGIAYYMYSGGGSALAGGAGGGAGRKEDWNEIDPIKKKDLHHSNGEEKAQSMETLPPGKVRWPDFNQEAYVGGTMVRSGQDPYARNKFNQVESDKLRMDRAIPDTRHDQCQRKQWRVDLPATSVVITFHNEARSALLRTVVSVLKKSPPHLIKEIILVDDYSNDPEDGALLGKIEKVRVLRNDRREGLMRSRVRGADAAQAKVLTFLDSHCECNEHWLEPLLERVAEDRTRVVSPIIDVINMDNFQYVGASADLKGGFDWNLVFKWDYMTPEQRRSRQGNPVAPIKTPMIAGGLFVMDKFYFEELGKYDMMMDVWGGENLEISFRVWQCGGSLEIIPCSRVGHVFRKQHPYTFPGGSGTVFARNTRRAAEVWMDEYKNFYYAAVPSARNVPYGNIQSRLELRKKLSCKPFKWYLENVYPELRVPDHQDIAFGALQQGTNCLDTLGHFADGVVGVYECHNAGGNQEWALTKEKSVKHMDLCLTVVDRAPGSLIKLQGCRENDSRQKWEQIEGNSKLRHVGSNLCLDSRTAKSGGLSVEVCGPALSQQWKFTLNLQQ

| Target | log2 fold change (bafetinib) | log2 fold change [1] | log2 fold change (nilotinib) | log2 fold change [2] | log2 fold change (dasatinib) | log2 fold change [3] | log2 fold change [4] | log2 fold change [5] | log2 fold change (tipifarnib) | log2 fold change (mubritinib) | log2 fold change [6] | log2 fold change [7] | log2 fold change [8] | log2 fold change [9] | log2 fold change (entinostat) | log2 fold change (vorinostat) | log2 fold change (citarinostat) | log2 fold change (silmitasertib) | log2 fold change [10] | log2 fold change [11] |
| --- | --- | --- | --- | --- | --- | --- | --- | --- | --- | --- | --- | --- | --- | --- | --- | --- | --- | --- | --- | --- |
| FAM91A1 (UniProt Q658Y4) | -0.01 | 0.07 | -0.007 | 0.073 | -0.048 | 0.01 | 0.021 | -0.015 | -0.004 | 0.052 | -0.009 | -0.061 | -0.08 | -0.042 | -0.003 | 0.004 | -0.003 | 0.073 | -0.346 | -0.084 |
| GLRX3 (UniProt O76003) | -0.04 | 0.025 | -0.048 | -0.022 | -0.054 | 0.015 | -0.015 | -0.014 | -0.082 | -0.004 | 0 | -0.057 | -0.066 | -0.042 | 0.022 | -0.013 | 0.014 | 0.034 | -0.094 | -0.024 |
| GTF3C4 (UniProt Q9UKN8) | -0.065 | 0.019 | -0.034 | -0.069 | -0.024 | 0.036 | -0.017 | -0.007 | 0.014 | 0.01 | -0.015 | -0.012 | -0.077 | -0.04 | 0.024 | -0.103 | 0.04 | 0.03 | -0.013 | -0.019 |
| GSK3B isoform 2 (UniProt P49841) | -0.003 | 0.055 | -0.04 | 0.094 | -0.115 | 0.124 | 0.055 | -0.013 | -0.024 | -0.008 | -0.027 | -0.06 | -0.055 | -0.028 | 0.005 | 0.023 | 0.047 | 0.012 | 0.29 (active) | – |
| GALNT2 (UniProt Q10471) | -0.046 | 0.041 | -0.07 | -0.066 | -0.004 | 0.056 | 0.032 | -0.018 | 0.008 | 0.008 | 0 | -0.042 | -0.125 | 0.002 | -0.018 | 0.033 | 0.064 | -0.021 | -0.034 | 0.005 |
| HMGCR isoform 3 (UniProt P04035) | 0.008 | 0.016 | -0.241 | 0.015 | -0.027 | -0.087 | -0.023 | -0.062 | -0.021 | 0.1 | 0.184 | -0.115 | 0.048 | -0.022 | 0.082 | -0.019 | -0.175 | -0.08 | 0.15 | 0.081 |
| GALK1 isoform 2 (UniProt P51570) | 0.061 | 0.062 | -0.018 | -0.001 | -0.043 | -0.015 | 0.055 | -0.084 | -0.136 | 0.01 | 0.357 (active) | 0.066 | -0.087 | 0.141 | 0.171 | 0.094 | 0.111 | -0.063 | 0.049 | 0.11 |
| HADHB (UniProt P55084) | 0.251 | 0.132 | 0.074 | -0.106 | -0.072 | 0.032 | 0.155 | 0.108 | -0.264 | 0.571 (active) | -0.079 | 0.021 | 0.104 | 0.078 | 0.014 | 0 | 0.037 | -0.115 | 0.716 (active) | -0.056 |
| GSTP1 (UniProt P09211) | -0.061 | -0.021 | -0.018 | -0.017 | -0.014 | 0.007 | 0.032 | 0.038 | -0.007 | 0.038 | -0.044 | -0.01 | -0.056 | 0.001 | -0.006 | -0.012 | 0.034 | -0.038 | -0.005 | -0.013 |
| FHOD1 (UniProt Q9Y613) | -0.187 | -0.005 | -0.089 | -0.109 | 0.044 | -0.043 | -0.238 | -0.089 | 0.041 | -0.218 | -0.075 | -0.042 | 0.179 | 0.051 | -0.103 | 0.034 | -0.073 | 0.177 | 0.23 | -0.085 |
| HMG20A (UniProt Q9NP66) | -0.012 | -0.05 | -0.046 | -0.02 | 0.052 | -0.012 | -0.05 | -0.224 | 0.064 | -0.021 | 0 | 0.126 | -0.054 | -0.056 | 0.064 | 0.09 | 0.072 | 0.069 | 0 | -0.167 |
| IDH3A (UniProt P50213) | -0.016 | 0.021 | -0.027 | -0.006 | -0.005 | -0.024 | 0.045 | 0.021 | -0.001 | 0.06 | 0 | -0.033 | -0.062 | -0.005 | -0.025 | -0.029 | 0.023 | -0.034 | -0.021 | 0.011 |
| GHDC (UniProt Q8N2G8) | -0.165 | 0.018 | 0.036 | -0.001 | 0.027 | -0.011 | 0.045 | 0.012 | 0.146 | 0.01 | -0.021 | 0.013 | 0.005 | -0.018 | 0.004 | -0.023 | 0.045 | 0.001 | -0.045 | -0.03 |
| GUK1 isoform 2 (UniProt Q16774) | 0.134 | 0.053 | 0.226 | -0.056 | -0.109 | 0.054 | 0.058 | -0.007 | -0.15 | 0.397 (active) | -0.126 | -0.029 | -0.059 | -0.064 | 0.065 | -0.002 | 0.031 | 0.044 | -0.094 | 0.122 |
| GIGYF2 (UniProt Q6Y7W6) | -0.076 | 0.045 | -0.161 | -0.105 | -0.22 | -0.023 | 0.054 | -0.025 | -0.119 | -0.03 | -0.102 | -0.062 | -0.046 | -0.079 | 0.024 | 0.103 | 0.06 | -0.004 | -0.016 | -0.065 |
| HNRNPC isoform 2 (UniProt P07910) | 0.159 | -0.228 | 0.054 | -0.099 | 0.425 | -0.286 | -0.431 | -0.173 | 0.596 | -0.268 | -0.032 | -0.049 | 0.568 | -0.037 | 0.148 | -0.041 | -0.062 | 0.199 | 0.104 | -0.252 |
